Here are results for 66 molecules from ChEMBL document CHEMBL4513216, “Probing the Open Global Health Chemical Diversity Library for Multistage-Active Starting Points for Next-Generation Antimalarials” (ACS Infect Dis, 2020).

Among all 68,000 compounds or so, about 2,700 (4%) showed an effect of 50% or more. The entries come from a sample that favours strong results as a whole.

The assay has as its system Plasmodium berghei. Description: Screen against P. berghei liver stage (PbLuc), transformed with Luciferase, at 2uM. The class given is functional, HepG2. The settings on record: tested at 2 uM.
`COCC(c1cccc(C(F)(F)F)c1)N(C)C(=O)c1ccccn1` (stereo unspecified): the INHIBITION was -9.61%.
Consider `O=C(NCCCNc1ccccn1)NCC1CCS(=O)(=O)C1` (stereo unspecified), for which the INHIBITION came out at 41.93%.
Turning to `COCc1nc(C2CC2)nn1-c1ccccc1Cl`, the INHIBITION is 72.05%.
As for `CC(=O)NC1CCCN(C(=O)NCc2cccnc2N(C)C)C1` (stereo unspecified), the INHIBITION is recorded as 20.71%.
Consider `Cc1nc(C)c(S(=O)(=O)NC(=O)c2sccc2C)s1`, for which the INHIBITION is 24.23%.
As to `CCS(=O)(=O)N1CCC2(CC(=O)N(c3ccccc3C)C2)C1` (stereo unspecified), the INHIBITION is 46.87%.
As to `CN(C)CC(=O)NC1CC(C)(C)Cc2nc(C(C)(C)C)ncc21` (stereo unspecified), the INHIBITION turned out to be 68.39%.
`COc1ccc(Cc2ncc3c(n2)CN(C(=O)CO)C3)cc1`: the INHIBITION came to 6.39%.
To `Cc1cnn(CC2CCCCN2CCS(C)(=O)=O)c1` (stereo unspecified) belongs 44.41%.
With `c1coc(-c2nnc(CN3CCCC(CN4CCCCCC4)C3)o2)c1` (stereo unspecified), the INHIBITION is -22.43%.
In the case of `COC(=O)c1cccc2nc([C@H]3CCN(Cc4ccccc4F)C3)oc12`, the INHIBITION was 52.36%.
To `O=C1CSC(c2ccc(Cl)cc2Cl)c2c(n(C3CCOCC3)[nH]c2=O)N1` (stereo unspecified) belongs 5.47%.
With `Cc1ccc2cc(C3(O)CCN(C(=O)CSC(C)C)CC3)ccc2n1`, the INHIBITION was 70.17%.
In the case of `CN(C)CCN1CCN(C(=O)c2ccn(C)c(=O)c2)CC1`, the INHIBITION was found to be 5.59%.
Consider `Cc1csc2c(=O)n3c(nc12)CCN(C(=O)c1ccccn1)CC3`, for which the INHIBITION is -25.54%.
In the case of `CNc1[nH]nc(N)c1C(=O)Nc1ccc(OC)cc1`, the INHIBITION is 52.21%.
To `COCCC(=O)N1CCC(C(=O)c2cc(C)cnc2N)CC1` belongs 41.56%.
With `CCc1nc(CC2CN(c3ncnc4sc(C)c(C)c34)CCO2)no1` (stereo unspecified), the INHIBITION was -7.81%.
To `COCC1CC2(CCN(S(=O)(=O)C3CC3)CC2)CN1c1ncccn1` (stereo unspecified) belongs 15.39%.
For the molecule `O=C(c1ccsc1)N1CCO[C@@H]2CN(Cc3cccs3)C[C@@H]2C1`, the INHIBITION is recorded as 78.93%.
As to `Cc1nc(CN2C[C@@H]3CN(C(=O)C4(C#N)CC4)C[C@@H]3C2=O)cs1`, the INHIBITION is 25.5%.
To `Cc1cc(C)n(CC(C)CNC(=O)NCc2c(C)cc(C)[nH]c2=O)n1` (stereo unspecified) belongs 10.14%; to `CCc1ncc(CN2C[C@@H]3CC[C@H]2CN(C(=O)C2CCC2)C3)cn1`, 12.3%; to `CC(NC(=O)c1cc(=O)n(C)c(=O)n1C)c1ccccc1-n1cccn1` (stereo unspecified), 50.97%.
Turning to `O=C(NCC1CC1)C1CN(Cc2cccs2)Cc2ccnn2C1` (stereo unspecified), the INHIBITION amounted to 23.53%.
`Cn1ccnc1CN1CCCN(C(=O)c2ccc3[nH]nnc3c2)CC1`: the INHIBITION stood at -56.99%.
On to `CCOC(=O)N1CCN(c2nc(CCN)nc3sc(C)c(C)c23)CC1`, for which the INHIBITION was 17.89%.
Turning to `CC(c1nc(C2CC2)no1)N1CCN(Cc2ccsc2)CC1` (stereo unspecified), the INHIBITION was 5.72%.
In the case of `O=C(NCC(O)c1ccc(F)c(F)c1)c1ccccc1F` (stereo unspecified), the INHIBITION amounted to 26.74%.
With `CCSc1cc(C(=O)NCc2ccc(C(=O)NC)cc2)ccn1` the figure was 19.48%; with `COCCCC(=O)NS(=O)(=O)c1ccc2c(c1)OCCCO2`, 54.85%.
For `CN(C)CCNC(=O)CCn1ncc2c(Cl)cccc21`, the INHIBITION came to 19.92%.
With `COCC1c2c(cnn2CC2CC2)CCN1Cc1ccc(OC)cc1` (stereo unspecified) the figure was -4.92%.
Regarding `CCc1nnc2n1CCN(Cc1ncc(-c3ccc(F)cc3)o1)C2`, the INHIBITION is recorded as 1.6%.
With `COc1cncc(-n2ccnc2-c2ccc(C(=O)O)s2)c1` the figure was 48.58%; with `COc1ccc(CCNC(=O)C2CCOC2)c(Cl)c1` (stereo unspecified), -7.69%.
With `CCOCc1cnc2n1CCN(C(=O)Cc1cccs1)C2C` (stereo unspecified) the figure was -24.63%.
In the case of `O=C(c1cc2c(s1)CCCC2)N1CCCC1Cn1cccn1` (stereo unspecified), the INHIBITION was found to be 1.61%.
In the case of `O=C(NCC1CCOC1)c1csc(Cc2ccccc2)n1` (stereo unspecified), the INHIBITION was 28.14%.
On to `COc1cc(C(=O)NC(C)C)nc2c(C)cc(F)cc12`, for which the INHIBITION is given as 35.91%.
Consider `CC(Cn1cncn1)NCc1nncn1C1CCCCC1` (stereo unspecified), for which the INHIBITION is -28.93%.
In the case of `O=C(c1ccc(-c2nc[nH]n2)cc1)N1CCOC(C(F)(F)F)C1` (stereo unspecified), the INHIBITION was found to be 50.91%.
`COc1ccc(CN2CC[C@H]3O[C@@H](C(=O)NCC4CC4)CC[C@H]32)cc1`: the INHIBITION is 44.4%.
For `CCc1nc(C2CCCN(C(=O)c3ccc(Cl)cc3)C2)no1` (stereo unspecified), the INHIBITION is on record as 9.82%.
For `CO[C@@H]1CC[C@H]2[C@H]1OCCN2Cc1ccc(F)cc1`, the INHIBITION amounted to 19.53%.
As for `Cc1noc(C)c1CN1CCc2ncnc(-c3ccc(F)cc3)c2CC1`, the INHIBITION was 49.45%.
In the case of `CCOCc1nnc(NCc2ccsc2)o1`, the INHIBITION is -19.14%.
`Cc1cc(-c2cnc(C3CC3)nc2CN(C)C(=O)c2ccccn2)on1`: the INHIBITION is on record as 34.06%.
In the case of `c1ncn(CCNC2CCCN(Cc3noc(C4CC4)n3)C2)n1` (stereo unspecified), the INHIBITION was determined as 54.29%.
With `O=C(Nc1ccccc1)C1CN(Cc2nccs2)CC12CCOCC2` (stereo unspecified), the INHIBITION is recorded as 11.9%.
On to `COc1cc2c(nn1)CCN(Cc1noc(CC(C)C)n1)C2`, for which the INHIBITION turned out to be 65.76%.
Consider `C=C(C)COc1ccccc1C(=O)N(C)C(C)c1c(C)n[nH]c1C` (stereo unspecified), for which the INHIBITION is given as 29.81%.
`CCC1c2ccsc2CCN1C(=O)NCc1cccnc1N(C)C` (stereo unspecified): the INHIBITION was found to be 8.5%.
As to `CCCn1cc(Cl)c(C(=O)N2C[C@H]3CC(OC)C[C@H]3C2)n1` (stereo partly specified), the INHIBITION stood at -13.75%.
Turning to `Cc1c(Cl)c(CN2CCCC2Cn2cncn2)nc2ccccc12` (stereo unspecified), the INHIBITION worked out at -8.32%.
With `c1ccc(-c2nc(CCNCc3cccnc3)co2)cc1`, the INHIBITION is reported as 30.88%.
With `CCc1ccc(C(C)NC(=O)N2CCC(n3cncn3)CC2)cc1` (stereo unspecified) the figure was 38.06%; with `COCC(=O)N1CCN(C(=O)Cc2cccs2)[C@H]2CS(=O)(=O)C[C@H]21`, 54.47%.
Regarding `O=C(Cn1cccn1)Nc1ccc(N2CCOCC2)cc1`, the INHIBITION is given as 45.12%.
On to `CC(C)(C)CC(=O)NC[C@H]1OC[C@@H](NCc2ccccn2)[C@@H]1O`, for which the INHIBITION was 16.43%.
As to `CO[C@H]1CN(C(=O)OC(C)(C)C)CC1NCc1ccco1` (stereo partly specified), the INHIBITION is reported as 32.73%.
With `c1ccc(NCc2ccc(Cn3ccnc3)cc2)nc1`, the INHIBITION is 17.64%.
With `CCCNC(=O)NCc1cccnc1OC`, the INHIBITION was 56.12%.
In the case of `CN(Cc1nnc(C2CC2)n1C)C1CCN(CCc2ccccc2)C1` (stereo unspecified), the INHIBITION is reported as -11.31%.
Turning to `Fc1cnc(N2CCCC3(CCN(Cc4cccs4)C3)C2)nc1` (stereo unspecified), the INHIBITION was 31.25%.
On to `CC(C)C(CNC(=O)CCn1cncn1)N1CCc2ccccc2C1` (stereo unspecified), for which the INHIBITION was 16.98%.
